Assay outcomes (PubChem BioAssay)
TMEM16A inh: blocks the mouse calcium-activated chloride channel TMEM16A | HEK293 TMEM16A/YFP iodide influx fluorescence, ionomycin | Q8BHY3 | normalized B-score (activity score, 25-100; higher = stronger inhibition) at 10 µM | hit rate 1.2% among 310,000;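 active = ratio plate-corrected score three or more library SD toward inhibition, starting fluorescence score within five deviations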;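 also: score derived from kinetic fluorescence span divided by baseline fluorescence per well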
Target sequence (Q8BHY3 whole entry, looked up): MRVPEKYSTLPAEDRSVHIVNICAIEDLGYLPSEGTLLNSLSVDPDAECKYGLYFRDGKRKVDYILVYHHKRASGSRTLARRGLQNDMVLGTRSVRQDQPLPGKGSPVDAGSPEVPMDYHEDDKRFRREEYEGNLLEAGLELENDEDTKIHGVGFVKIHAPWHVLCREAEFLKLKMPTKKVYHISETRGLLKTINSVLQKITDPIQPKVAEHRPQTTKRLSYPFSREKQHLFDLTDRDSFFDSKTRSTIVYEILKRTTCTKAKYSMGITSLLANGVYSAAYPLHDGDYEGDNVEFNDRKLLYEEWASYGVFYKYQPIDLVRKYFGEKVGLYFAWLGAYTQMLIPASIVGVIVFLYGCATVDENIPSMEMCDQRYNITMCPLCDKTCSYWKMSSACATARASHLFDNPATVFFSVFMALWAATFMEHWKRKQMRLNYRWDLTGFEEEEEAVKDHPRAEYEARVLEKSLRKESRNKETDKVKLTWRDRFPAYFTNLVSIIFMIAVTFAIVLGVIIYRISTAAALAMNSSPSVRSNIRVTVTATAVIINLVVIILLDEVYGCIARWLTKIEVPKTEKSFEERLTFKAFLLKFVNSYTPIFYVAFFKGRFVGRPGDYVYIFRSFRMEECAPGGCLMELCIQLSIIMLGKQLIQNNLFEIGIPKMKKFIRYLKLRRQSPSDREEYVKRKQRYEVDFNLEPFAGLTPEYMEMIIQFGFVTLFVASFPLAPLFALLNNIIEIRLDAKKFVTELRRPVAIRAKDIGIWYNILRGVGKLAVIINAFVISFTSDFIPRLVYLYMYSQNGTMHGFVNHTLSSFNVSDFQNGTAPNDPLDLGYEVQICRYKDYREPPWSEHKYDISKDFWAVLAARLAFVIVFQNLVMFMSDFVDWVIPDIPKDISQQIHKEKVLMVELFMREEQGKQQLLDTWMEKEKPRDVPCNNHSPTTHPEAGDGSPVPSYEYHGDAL
CHT allo act: allosteric activators of human choline transporter CHT | CHT-expressing cells, membrane potential dye, choline EC20; active compounds read high; LV-AA mutant CHT in HEK293 cells | B-score at 10 µM | Q9GZV3 | hit rate 0.49% among 310,000;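 active = initial fluorescence not abnormally high and integrated response B-score, plate-corrected, over 3 SD above library mean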
CHT inh: inhibitors of human choline transporter CHT | Q9GZV3 | CHT-expressing cells, membrane potential dye, choline response; active compounds read low | B-score at 10 µM | hit rate 0.86% among 310,000 | AID 488975;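 active = B-score over 3 SD under the library average, and starting fluorescence ratio not unusually high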;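 also: choline stimulus applied at its EC90 after an EC20 pre-addition; B-score computed on integrated fluorescence ratio after choline addition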
ANO1 activ: mouse TMEM16A channel activation, primary screen; Q8BHY3; HEK293 TMEM16A/YFP-H148Q/I152L, iodide quench fluorescence; active compounds read low; B-score at 10 µM; hit rate 0.3% among 340,000;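 active = fluorescence-ratio B-score plate-corrected deviation score at least 3 library SD below zero, with starting fluorescence score within 5 deviations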;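 also: channel opened by trigger with iodide after compound preincubation; score built on the fluorescence ratio of max minus min over baseline; more negative score means more quench and so TMEM16A activation or potentiation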
Starred values were filed as active, the others as inactive; i = inactive; x = no result shown. Sampled rows, rich in hits. Any-hit rate of the full collection: about 2.3%.

SMILES	TMEM16A inh	CHT allo act	CHT inh	ANO1 activ
c1ccc2c(c1)[IH]c1ccccc1-2	x	x	x	-5.8*
Cc1nc2cc([N+](=O)[O-])ccc2c(=O)n1-c1ccc(Br)cc1	i	i	i	-13*
Cn1ncnc2c(=O)n(C)c(=O)nc1-2	25*	i	i	i
Cc1ccc(C2CC3CCC(C2)N3Cc2ccccc2F)cc1 (stereo unspecified)	x	x	x	i
CC(NCc1ccc(Cl)c(Cl)c1)C(O)c1ccccc1 (stereo unspecified)	i	i	i	i
CCOC(=O)C1(CCc2ccccc2)CCN(Cc2ccc(NC(C)=O)cc2)CC1	i	i	i	i
CCN(CC)C(=O)c1ccc(NC(=O)c2cccc(S(=O)(=O)N3CCN(Cc4ccccc4)CC3)c2)cc1	25*	i	i	i
CC(C(=O)c1c[nH]c2ccccc12)N1CCSCC1 (stereo unspecified)	i	i	i	i
N=C1c2ccccc2CN1c1ncccn1	i	7.9*	i	i
CC12CCC(=O)C=C1CC(N1CC1)C1C2CCC2(C)C(O)CCC12 (stereo unspecified)	x	x	x	i
O=c1[nH]c(Cl)ccc1CN1CCOCC1	i	i	i	i
Oc1ccc2c3c1OC1c4[nH]c5ccccc5c4C[C@@]4(O)C(C2)N(CC2CC2)CC[C@]314 (stereo partly specified)	x	x	x	i
COc1ccc2c3c1OC1C(=O)CC[C@@]4(O)[C@@H](C2)N(C)CC[C@]314 (stereo partly specified)	x	x	x	i
COc1cc2c(c(OC)c1OC)-c1ccc(O)cc1[C@@H](NC(C)=O)CC2	i	8*	i	i
N#CC(C#N)=Cc1ccc(O)c(O)c1	i	i	i	i
CCOc1ccc(-n2c(-c3ccoc3)nc3ccccc3c2=O)cc1	i	i	i	i
CCC1C2CC3C4N(C)c5ccccc5C45CC(C2C5O)N3[C@@H]1O (stereo partly specified)	i	i	i	i
CC(C)(C)c1cc(C=C(C#N)C#N)cc(C(C)(C)C)c1O	100*	i	i	i
CN1C(=O)C(=Cc2ccc(SC3CCCCC3)o2)C(=O)N(C)C1=O	i	i	i	i
O=C(c1ccc(Cl)cc1)C1CCCN(Cc2ccc3c(c2)OCCO3)C1 (stereo unspecified)	i	i	i	i
O=C(c1ccc(Cl)cc1)C1CCCN(Cc2ccc3ncccc3c2)C1 (stereo unspecified)	25*	i	i	i
CC(=O)NC1C(OC(=O)Cc2ccccc2)OC(COC(C)=O)C(OC(C)=O)C1OC(C)=O (stereo unspecified)	i	i	i	i
O=[N+]([O-])c1ccc(N2CC2)c([N+](=O)[O-])c1	x	x	x	i
Cc1cc(Cl)ccc1OCC(=O)N1CCN(C)CC1	i	i	i	i
Cc1ccc(-c2cc(-c3ccccc3)cc(-c3ccccc3)[n+]2-c2ccccc2)cc1	100*	i	i	i
SMILES	TMEM16A inh	CHT allo act	CHT inh	ANO1 activ
COc1ccc(-n2c(-c3ccc(C)cc3)nc3ccccc3c2=O)cc1	i	i	i	-4.9*
CC1=C(O)C(=O)C=C2C1=CC=C1C2(C)CCC2(C)C3CC(C)(C(=O)O)CCC3(C)CCC12C (stereo unspecified)	x	x	x	-10*
Cc1cc(-c2ccccc2)cc(-c2ccccc2)[n+]1CCc1ccccc1	25*	i	i	i
COC(=O)C1=C(c2ccc(F)cc2OCc2ccccc2)C[C@@H]2CC[C@H]1N2C(=O)NCc1cc(C)oc1C(F)(F)F	x	x	x	i
c1ccc(-c2cc(-c3ccccc3)[n+](-c3ccccc3)c(-c3ccccc3)c2)cc1	25*	i	i	i
O=C(CCCN1CCC2(CC1)C(=O)NCN2c1ccccc1)c1ccc(F)cc1	25*	i	i	-11*
CCOC(=O)c1cccc(-[n+]2c(-c3ccccc3)cc(-c3ccccc3)cc2-c2ccccc2)c1	i	i	i	-5.6*
CC[C@H](C)[C@@H]1O[C@@]2(C=CC1C)CC1C[C@@H](CC=C(C)C(O[C@H]3CC(OC)C(O[C@H]4CC(OC)C(O)C(C)O4)C(C)O3)C(C)C=CC=C3CO[C@@H]4C(O)C(C)=C[C@@H](C(=O)O1)[C@]34O)O2 (stereo partly specified)	25*	i	i	x
Oc1ccccc1-[n+]1c(-c2ccccc2)cc(-c2ccccc2)c(O)c1-c1ccccc1	i	i	i	i
CN[C@@H]1C[C@@H](c2ccc(Cl)c(Cl)c2)c2ccccc21	25*	i	i	x
Clc1ccccc1C1=NCc2nncn2-c2sc(Br)cc21	i	i	i	i
O=C(Nc1cccc(Cl)c1)OCC#CCN1CCCC1	x	x	x	i
COc1ccc(-[n+]2c(-c3ccccc3)cc(-c3ccccc3)cc2-c2ccccc2)cc1	100*	i	i	x
CN[C@H]1C[C@H]2O[C@@](C)([C@H]1OC)n1c3ccccc3c3c4c(c5c6ccccc6n2c5c31)C(=O)NC4	i	i	-5.3*	x
CCCCCCNC(=O)N[C@H](Cc1ccc(O)cc1)C(=O)NCCC[C@H]1CN2C(=NC[C@H]2CCC)N1CC1CCC1	i	i	i	x
CCCN(CC#CCOc1ccc(OC)cc1)CCC	i	i	i	-16*
COC(=O)C1=Nc2ccccc2/C1=C\c1c(O)n(C)c(=O)n(C)c1=O	i	i	i	i
CCCC1C(C#N)=C(N)Oc2c1c(=O)oc1ccccc21 (stereo unspecified)	i	i	i	i
NC(N)=N/N=C/c1cn(-c2ccccc2)nc1-c1cccs1	100*	i	i	i
Cc1cc(NCCN)nc2ccccc12	i	11*	i	i
COc1cc2c(cc1OC)-c1c(OC)c(OC)cc3c1C(C2)N(C)CC3 (stereo unspecified)	i	8.4*	i	i
CC[C@H]1C2C[C@H]3[C@@H]4N(C)c5ccccc5C45C[C@H](C2[C@H]5O)N3[C@@H]1O (stereo partly specified)	100*	i	i	i
CCOc1ccc(-c2cc(C)[n+](CCc3ccc(OC)c(OC)c3)c(-c3ccc(OCC)cc3)c2)cc1	25*	i	i	i
O=[N+]([O-])c1ccc(N2CCCCC2)c2ncccc12	i	i	i	i
CN1C(=O)COc2c(C(=O)NC3CN4CCC3CC4)cc(Cl)cc21 (stereo unspecified)	i	8.9*	i	x
CN1CCc2cc3c(cc2C1)OCO3	x	x	x	i
COc1ccc(OCC(=O)N2CCN(Cc3ccc(SC)cc3)CC2)cc1	100*	i	i	i
Cc1ccc2c(c1)CC1(CN2C)C(=O)NC(=O)N(c2cc(C)ccc2C)C1=O (stereo unspecified)	25*	i	i	i
